# The supplement of paper PMC10105736
# Values without a mark were called inactive.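 The calls were made as follows: active = MAPPIT score above the 99th percentile of random reference set scores in the same batch; inactive = at or below it.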
# B1: lok (protein)
# chain: MARDTQGTQGTQSQASNIWTQVESQPMEKIVWGRLYGKNIKIKSLGTSSKYRIIYTHSSFSVDLNNDEFTAGRGEANDLILTLNDLPEKILTRISKVHFIIKRANCELTNPVYIQDLSRNGTFVNNEKIGTNRMRILKNDDVISLSHPTYKAFVFKDLSPNESIGLPEEINKTYYVNRKLGSGAYGLVRLVYDTRTCQQFAMKIVKKNMLSGARPSTNFSDPDRVLNEAKIMKNLSHPCVVRMHDIVDKPDSVYMVLEFMRGGDLLNRIISNKLLSEDISKLYFYQMCHAVKYLHDRGITHRDLKPDNVLLETNDEETLLKVSDFGLSKFVQKDSVMRTLCGTPLYVAPEVLITGGREAYTKKVDIWSLGVVLFTCLSGTLPFSDEYGTPAAQQIKKGRFAYGHPSWKSVSQRAKLLINQMLIVDPERRPSIDDVLQSSWLRDAPMLQKAKRLMKLDGMEIEEENFLEPPTKRSRR
# B2: pho (protein)
# chain: MAYERFGIILQSEQYDEDIGNTKVNQKMNEGNHYDLHRKNAFDRIIHSESKKGDNVINYNIHENDKIKAADNIFSSKLKMNPNMSYEMNINCFKNIGYGENQETSKVLTNSLSNNDINTEESGVVDKNSPFLTLGTTILNSNGKSRRWEQKLVHIKTMEGEFSVTMWASGISDDEYSGSDQIVGASDLLKGKEEFGIDGFTSQQNKEYQKMESKFTNAQTLEMPHPISSVQIMDHLIKERGNLSQENNISERILSKTTLSFEEPILLPDSSSIELVNETAAMTINNHRTLSNHTGNTGDLHALPSSVPFRIGLHEGQVNDCLSTISQSTHQDNTDSTGCGEMNLSEVTVSYTNDKKIACPHKGCNKHFRDSSAMRKHLHTHGPRVHVCAECGKAFVESSKLKRHQLVHTGEKPFQCTFEGCGKRFSLDFNLRTHVRIHTGDRPFVCPFDACNKKFAQSTNLKSHILTHAKAKRNTSISGKSGCSNAESNSQSEDTSANYVKVELQDSVTENHVPFVVYAD
# B3: Obp84a (protein)
# chain: MYSALVRACAVIAFLILSPNCARALQDHAKDNGDIFIINYDSFDGDVDDISTTTSAPREADYVDFDEVNRNCNASFITSMTNVLQFNNTGDLPDDKDKVTSMCYFHCFFEKSGLMTDYKLNTDLVRKYVWPATGDSVEACEAEGKDETNACMRGYAIVKCVFTRALTDARNKPTV
# B4: EMC8-9 (protein)
# chain: MCDYKVSERAYAKLIFHAAKYPHQAVNGLLLAEKTSKGSQVEIVDAIPLFHQCLYVTPMAEVALMLIDAHAEREGLVIAGYYAAPENFYDNQVDKTPAAKIADKIQENFKNACFVVVDNKLMTLQHDRAAIQVFNCPGDSGARWSKAKFTLSQASDTLEGVSLLLKRGAMRDLVDFDNHLDNPDKNWTNDFLNQPLNDLQKLY
# B5: RFeSP (protein)
# chain: MMNAVSRAYVRGGAQVLSTGLKASGVAVNSMANRQAHTDLQVPDFSAYRRESVKDSRRRNDTAEERKAFSYLMVGAGAVGGAYAAKGLVNTFIGSMSASAEVLAMAKIEIKLSDIPEGKSVTFKWRGKPLFIRHRTAAEIETERNVPTSTLRDPEADDQRVIKPEWLVVIGVCTHLGCVPIANAGDWGGYYCPCHGSHYDASGRIRKGPAPLNLEVPTHEFPNEGLLVVG
# B6: RpS20 (protein)
# chain: MAAAPKDIEKPHVGDSASVHRIRITLTSRNVRSLENVCRDLINGAKNQNLRVKGPVRMPTKTLRITTRKTPCGEGSKTWDRFQMRIHKRIIDLHSPSEIVKKITSINIEPGVEVEVTIAN
# B7: cnn (protein)
# chain: MNSNRTSSSHNSRNLKILNASFDVPRPPGGGNSPLPSQGRSVRELEEQMSALRKENFNLKLRIYFLEEGQPGARADSSTESLSKQLIDAKIEIATLRKTVDVKMELLKDAARAISHHEELQRKADIDSQAIIDELQEQIHAYQMAESGGQPVENIAKTRKMLRLESEVQRLEEELVNIEARNVAARNELEFMLAERLESLTACEGKIQELAIKNSELVERLEKETASAESSNEAIDSLKVELEACRKENQDLVTSIRTLKHDMKRQVRSMKEAANTMDVQRQSILLLEATIKRKEKSCGSMQKNVLNYEALIAKLNAELETMRQQNVYFRELSENLQQKEVRQLDRGVAIVQPMRMTADAGRFVWQSGTIVAQEPLPLERQSAAATSNVSVSAVRLSSGPPPDQTYPVNGHDRAKYGLLQLFAAKLDWISAVPLALGHLALKIILLAMRLHSCLQNVHIPLRANRDLGAQLADKICELQEAQEKLKERERIHEQACRTIQKLMQKLSSQEKEIKKLNQENEQSANKENDCAKTVISPSSSGRSMSDNEASSQEMSTNLRVRYELKINEQEEKIKQLQTEVKKKTANLQNLVNKELWEKNREVERLTKLLANQQKTLPQISEESAGEADLQQSFTEAEYMRALERNKLLQRKVDVLFQRLADDQQNSAVIGQLRLELQQARTEVETADKWRLECVDVCSVLTNRLEELAGFLNSLLKHKDVLGVLAADRRNAMRKAVDRSLDLSKSLNMTLNITATSLADQSLAQLCNLSEILYTEGDASHKTFNSHEELHAATSMAPTVENLKAENKALKKELEKRRSSEGQRKERRSLPLPSQQFDNQSESEAWSEPDRKVSLARIGLDETSNSLAAPEQAISESESEGRTCATRQDRNRNSERIAQLEEQIAQKDERMLNVQCQMVELDNRYKQEQLRCLDITQQLEQLRAINEALTADLHAIGSHEEERMVELQRQLELKNQQIDQLKLAHSTLTADSQITEMELQALQQQMQEIEQLHADSVETLQSQLQKLKLDAVQQLEEHERLHREALERDWVALTTYQEQAQQLLELQRSLDYHQENEKELKQTLVENELATRALKKQLDESTLQASKAVMERTKAYNDKLQLEKRSEELRLQLEALKEEHQKLLQKRSNSSDVSQSGYTSEEVAVPMGPPSGQATTCKQAAAAVLGQRVNTSSPDLGIESDAGRISSVEVSNAQRAMLKTVEMKTEGSASPKAKSEESTSPDSKSNVATGAATVHDCAKVDLENAELRRKLIRTKRAFEDTYEKLRMANKAKAQVEKDIKNQILKTHNVLRNVRSNMENEL
# B8: Membrin (protein)
# chain: MESLYHQTNNVVKDIERDFQRLSQLSAQESLDVENGIQLKITQANANCDRLDVLLYKVPPSQRQSSKLRVDQLKYDLRHLQTSLQTARERRQRRMQEISEREQLLNHRFTANSAQPEETRLQLDYELQHHTQLGNAHRGVDDMIASGSGILESLISQRMTLGGAHKRIQAIGSTLGLSNHTMKLIERRLVEDRRIFIGGVVVTLLIIALIIYFLVL
# B9: Pcl (protein)
# chain: MMNNHFHLQHDHPPQNVAHPFMQQPSTAVPSAPPATYGYLAQPAGQQPQWMTTTYQILPPSVGPATVAKRYYATTGPQTTHPTHPSTIQITNSFAQQSTPPKQQAATSCSPFKANNIRIISTAPSVYSLNKPPQEAHSTYAPVQSYYLPSGGGQTAGQINLLAASGTGKQLQPPPLVPVTNSTSPPSTVVLDRINICINNHYTETPTSLSSSLTTAQQPSPIIPAIQHKAILPLIDSSTADSSSCSSSSVSSSSYSGTATTSAAVVIVDEPDSTTTTPQTPPTTPEAMSSPGKSSPSPPLLATQSLLKGVNSMKPSFKTVEAAPPTPPTPPSPPPPPPAPPVAAPSPAVTYALQEDVFIKCNDGRFYLGTIIDQTSDQYLIRFDDQSEQWCEPDKLRKLGGGSSITAGGGGASTTESTNTSPSGPMCVACKRSDIEDVVEICERCGRGYHRGCTVEIVTGSGIWSCKRCAKPMKMQQPVSHKITKPAGICRQLPYHADKLSWDEKHRVNEEQIYCYCGKPGKFDHNMLQCCKCRNWFHTQCMQNFKKKLLRGDMFFVFCCTVCNNGIEFVRRMQIEWVDVLHIALYNLRKHQHQKYHHLLNDIWPFILEQRHQLPICEKWRTLPETALMERLKQTLKDYSDRFVCGREFKRAPAFYALRHSGPPHIPKVFLEPHEELSDELLEKRFKLMLMPEEPDEGANELPKRVPKDVYEFNTDEDDPVETSEDEIPIKQIIEKAKKQAAQKADKHDELPLKPDLADDNANDGDPGKLPAPIPPLLDANSSRKRKAFRLSKRYDNSRNHCDLSSDENSSSSRGTSSLDLIIPPPVNFLGRNNPFLMATPKKASQGRSISVGTGVGVNGIINSIFKLKGTSKEQPRMVRTIKRRLSAKDITIGPNQEVRRRRTRRLTTAIEVISTTTINPIPSHYLPIYAKDLQPPAPPMGKPTHGRLLRQRPQKQSPSQSRRNSTSSTATSSSSNGIGAPGHSMLDLKQSVNKYFGGAMNRIDAGEPFAIRAKRRMGNGQVQYLVEWGGDTATTAIGLLGN
# Experiments:
# Assay in all cases: MAPPIT interaction score (arbitrary units); higher = stronger binary interaction signal, active = hit call of the paper
# Doa = settings: MAPPIT configuration: N-N; pair source set: Finley_Y2H
# E(z) = settings: pair source set: Lit-BM-16
# Drat = settings: MAPPIT configuration: N-N; pair source set: RRS
# EMC2B = settings: MAPPIT configuration: N-C; pair source set: Lit-BM-16
# E(spl)m4-BFM = settings: MAPPIT configuration: N-C; pair source set: RRS
# EndoB = settings: MAPPIT configuration: N-N; pair source set: screen_2
# Fatp3 = settings: MAPPIT configuration: N-N; pair source set: Curagen_low_conf
# Eglp4 = settings: MAPPIT configuration: N-C; pair source set: screen_3
# Faf2 = settings: MAPPIT configuration: N-C; pair source set: screen_4
# RIC-3 = settings: MAPPIT configuration: N-C; pair source set: screen_4
# 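Also: HEK293T cells with Epo stimulation, STAT-responsive firefly luciferase reporter, fold induction versus unstimulated cells divided by the larger fold induction of two negative controls lacking either bait or prey.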
binder,measurement,setting,value
B1,MAPPIT interaction score,Doa,0.00241
B2,MAPPIT interaction score,E(z); MAPPIT configuration: N-C,0.498
same,MAPPIT interaction score,E(z); MAPPIT configuration: N-N,0.583
B3,MAPPIT interaction score,Drat,0.229
B4,MAPPIT interaction score,EMC2B,-4.28
B5,MAPPIT interaction score,E(spl)m4-BFM,0.917
B6,MAPPIT interaction score,EndoB,3.62 (active)
B7,MAPPIT interaction score,Fatp3,-0.429
B8,MAPPIT interaction score,Eglp4,0.261
same,MAPPIT interaction score,Faf2,2.2
same,MAPPIT interaction score,RIC-3,-0.382
B9,MAPPIT interaction score,E(z); MAPPIT configuration: N-C,0.709
same,MAPPIT interaction score,E(z); MAPPIT configuration: N-N,3.05 (active)
